An excerpt weighted towards active compounds, which were near 0.28% of everything screened.
USP2a block: blocks human ubiquitin-specific protease USP2a | O75604 | USP2 core, Ub-CHOP2 coupled fluorogenic reporter, 485/531 | Potency, µM (doses to about 38.3 µM), for inactives: top-dose activity change, negative = inhibition, most hits filed as inhibitors | hit rate 0.01% among 330,000 | AID 463254;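 further: potency means the concentration at half of the fitted maximal effect; plate controls were DMSO wells for no effect and full inhibition by NEM control for full effect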
Target sequence (O75604 whole entry, looked up): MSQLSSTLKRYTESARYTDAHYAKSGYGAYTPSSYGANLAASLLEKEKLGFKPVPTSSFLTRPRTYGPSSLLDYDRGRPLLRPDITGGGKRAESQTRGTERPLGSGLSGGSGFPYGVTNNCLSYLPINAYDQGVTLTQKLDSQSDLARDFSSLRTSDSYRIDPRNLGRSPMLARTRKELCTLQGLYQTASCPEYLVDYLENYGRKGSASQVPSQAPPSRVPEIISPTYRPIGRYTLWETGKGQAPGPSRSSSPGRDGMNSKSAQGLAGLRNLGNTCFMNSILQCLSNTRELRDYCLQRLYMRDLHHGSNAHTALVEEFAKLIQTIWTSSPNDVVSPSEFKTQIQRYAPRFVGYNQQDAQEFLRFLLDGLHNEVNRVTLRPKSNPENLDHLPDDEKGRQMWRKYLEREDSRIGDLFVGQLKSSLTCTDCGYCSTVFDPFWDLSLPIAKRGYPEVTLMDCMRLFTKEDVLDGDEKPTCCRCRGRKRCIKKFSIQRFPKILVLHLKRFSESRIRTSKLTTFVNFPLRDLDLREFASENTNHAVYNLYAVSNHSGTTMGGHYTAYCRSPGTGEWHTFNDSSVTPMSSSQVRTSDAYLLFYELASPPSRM
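Cell-free coupled assay: 10nM USP2 core preincubated 30min RT with compound in Tris-HCl pH 8.0/CaCl2/CHAPS buffer, then 25nM Ub-CHOP2 and 25nM reporter substrate; fluorescence (Ex 485/Em 531) read after 60min RT, normalized to NEM inhibition, concentration-response curves fitted.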
PI4K2A block: PI4K2A (human) kinase inhibition; Q9BTU6; purified PI4K2A, ADP-Glo luminescence, 1 h; active compounds read low; activity change, negative = inhibition, % at 76.9 µM; hit rate 0.13% among 420,000; AID 1346378; in the data active means activity change below about -50%; inconclusive means mostly about -30% to -49%;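 further: -100% = wells without enzyme as full effect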
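In this quantitative HTS, ADP production by PI4K2A was quantified luminescently after 1 h at ambient temperature; 100 microM adenosine served as plate-quality control.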
Pin1 inh: human Pin1 inhibition. hit rate 0.009% among 390,000. AID 504891. Q13526. Pin1 FP peptide displacement, HiFluor488, 10 min. Potency, µM (doses to about 115 µM), for inactives: at the highest dose activity, negative = inhibition, most hits filed as inhibitors; active means well fitted inhibition curve with a large enough effect in the polarisation, with a control signal flat, not every such curve was filed as active; inconclusive means small, poorly fitted or top-dose-only effect, or effect the other way, or a change in a side signal; inactive means no such curve, though single readings can be large or run the other way; the % refers to the polarisation; further: potency means the concentration at half of the fitted maximal effect
Target sequence (Q13526 whole entry, looked up): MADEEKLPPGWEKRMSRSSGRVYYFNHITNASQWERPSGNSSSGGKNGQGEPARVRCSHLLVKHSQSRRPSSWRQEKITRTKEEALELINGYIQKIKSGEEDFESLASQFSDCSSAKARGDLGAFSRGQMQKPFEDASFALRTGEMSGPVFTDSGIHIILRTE
Tb PGK inh: T. brucei PGK inhibition; PGK/GAPDH coupled, Kinase-Glo luminescence, 60 min; hit rate 0.043% among 380,000; Potency, µM (titrated, usually from 57.5 µM), inactives show top-dose activity change, negative = inhibition, actives largely listed as inhibitors; AID 602233; further: potency means the concentration at half of the fitted maximal effect; nearly all actives have a fitted effect of over 60% in size
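Recombinant glycosomal PGK reaction used 1,3-bisphosphoglycerate generated in-well by GAPDH (100nM final) in 100mM TEA pH 7.6, 5mM MgCl2, 0.01% Tween-20. After 60 minutes at room temperature, ATP was read by Kinase-Glo Plus luminescence end-point.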
Tb PFK block: blocks T. brucei phosphofructokinase; O15648; T. brucei PFK, ADP-Glo luminescence; Potency, µM (titrated, usually from 57.5 µM), for inactives: top-dose activity, negative = inhibition, usual class: inhibitors; hit rate 0.17% among 330,000;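 further: potency means the concentration at half of the fitted maximal effect; 0% = uninhibited 1x PFK enzyme wells and -100% = no-enzyme wells; nearly all actives have a fitted effect of over 60% in size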
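1.25 nM PFK with 0.5 mM F6P and 0.1 mM ATP in 0.1 M TEA pH 8.0, 5 mM MgCl2, incubated 45 min at room temperature; ADP measured by ADP-Glo luminescence; compounds titrated up to 57 uM.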
* hit, by the source's call; i = inactive; ? = inconclusive; / = no result given; [ ] = remark or other dose. Unless noted, the call rests on the fitted dose curve; in most records, active means well fitted curve in the direction sought with a large enough effect; inconclusive means small, poorly fitted or top-dose-only effect, or another doubt; inactive means no such curve, though single readings can be large; an effect the other way counts as inactive or inconclusive. Unless noted, on the % scale 0 is the no-effect control and ±100 the full control effect.

SMILES | USP2a block | PI4K2A block | Pin1 inh | Tb PGK inh | Tb PFK block
Cc1ccc(S(=O)(=O)Nc2c(Cl)c(Cl)c(O)c3ccccc23)cc1 | 0.3% | / | / | / | 15.1µM*
Cc1ccc(C(=O)Nc2nnc(CC(=O)N/N=C/c3ccncc3)s2)cc1 | -2.4% | 2.0 | 34.7% | / | 1.4%
COc1cccc(/C=N/Nc2ccc(S(=O)(=O)O)cc2)c1O | 1.7% | -0.1 | -5.3% | -8.9% | 2.3%[0.46 µM]
Cc1nn(-c2ccc(Cl)cc2)c(=O)c2ccccc12 | -5.5% | 0.2 | 3.2% | i | 13.5%
O=C(Nc1ccc(S(=O)(=O)N2CCOCC2)cc1)c1cc(Cl)ccc1NS(=O)(=O)c1ccc(Cl)s1 | / | 0.9 | / | / | /
CCOc1ccc(OCC(=O)Nc2nccs2)cc1 | -1.3% | -86.3* | 0.7% | ? | 26.9µM*
CCCSc1ccc2nc(-c3ccccc3)cn2c1 | 2.2% | -67.5* | 4.5% | ? | -15.0%
CCCCCc1c2c(cc(O)c1C(=O)O)OC(=O)c1c(cc(OC)cc1C(=O)CCCC)O2 | 1.1% | -0.3 | 17.8µM* | -10.4% | 0.0%
COc1ccc(C2Nc3ccccc3C(=O)N2CCc2ccc(Cl)cc2Cl)cc1COc1ccc(NC(C)=O)cc1 (stereo unspecified) | / | / | -5.3% | / | /
O=C(c1ccco1)N1CCN(Cc2ccc(Cl)cc2)CC1 | 3.4% | -64.7* | -0.3% | -3.3% | -1.2%
CCCCN(CCCC)C(C(N)=O)c1ccc(OC)cc1 (stereo unspecified) | / | -5.4 | / | / | /
COc1cccc(/C=N/Nc2ccc(C(=O)O)cc2)c1O | 0.8% | -73.0* | 0.0% | -0.5% | -10.8%
Cc1ccc(C(=O)N2CCN(Cc3ccc4c(c3)OCO4)CC2)cc1[N+](=O)[O-] | 1.8% | -3.1 | 3.1% | -5.4% | 3.3%
COc1ccc2cc3[n+](cc2c1O)CCc1cc2c(cc1-3)OCO2 | / | -52.3* | / | / | /
Cc1ccc(NS(=O)(=O)c2ccc3c(c2)CCC(=O)N3)cc1F | / | / | -9.1% | / | /
CCN(CC)CC(=O)Oc1ccc(NC(C)=O)cc1 | / | -2.2 | / | / | /
COc1cc(O)oc1C=Nc1ccc(C(=O)O)cc1 | -1.2% | -50.3* | 9.9% | ? | 19.3%
CN(Cc1cccs1)c1ncnc2ccc(-c3ccc4cnn(C)c4c3)cc12 | / | / | 6.9% | / | /
CCC1(OC(=O)CN(C)C)C(=O)OCc2c1cc1n(c2=O)Cc2cc3c(N)cccc3nc2-1 (stereo unspecified) | / | -61.8* | ? | i | /
Nc1ccc(N(CCO)CCO)cc1 | -0.9% | -51.8* | -17.6% | -8.1% | -12.1%
O=S(=O)(c1ccccc1)N1CCN(c2nccc(-c3cccs3)n2)CC1 | / | / | 38.3% | / | /
COc1cc2c(cc1OC)-c1cc3ccc(OC)c(OC)c3c[n+]1CC2 | -3.2% | -5.6 | -3.1% | 0.4% | -7.8%
O=CC(O)C1OC(=O)C(O)C1O (stereo unspecified) | / | -5.6 | ? | 6.31µM* | /
O=C(O)c1cc(O)c2c(c1)[C@@H]([C@H]1c3cc(C(=O)O)cc(O)c3C(=O)c3c(O[C@@H]4O[C@H](CO)[C@@H](O)[C@H](O)[C@H]4O)cccc31)c1cccc(OC3O[C@H](CO)[C@@H](O)[C@H](O)[C@H]3O)c1C2=O (stereo partly specified) | 3.16µM* | -25.9 | / | ? | ?
O=C1/C(=C/C=C/c2ccco2)SC(=S)N1NS(=O)(=O)c1ccccc1 | ? | -19.4 | ? | ? | -28.8%
SMILES | USP2a block | PI4K2A block | Pin1 inh | Tb PGK inh | Tb PFK block
CCOc1ccc2c(ccc(/C=C/c3cc(C)c4cccnc4c3O)[n+]2C)c1 | / | -58.4* | 21.4% | ? | /
COc1ccc(N=C(C)c2c(O)[nH]c(=O)[nH]c2=O)cc1 | -1.1% | -5.5 | -2.9% | i | 1.0%
O=C(NN=Cc1ccc(O)c(O)c1)c1ccccc1 | / | -3.6 | / | / | /
Cc1cc(C(=O)N/N=C/c2ccc3c(c2)OCO3)c(C)o1 | -0.9% | -10.3 | -3.3% | -11.9% | -6.2%
CSc1ccccc1NC(=O)COc1ccc(Cl)cc1Cl | 1.1% | -9.9 | -2.8% | -2.3% | -2.4%
Cc1nc2n(c(=O)c1CCN1CCC(C(=O)c3ccc(F)cc3)CC1)CCS2 | / | -4.5 | / | / | /
CCOc1cc(/C=C2/C(=O)N(c3ccccc3)N=C2C)ccc1OC(=O)c1cccs1 | 5.3% | -52.3* | 6.6% | i | 0.3%
CCC(=O)NC(c1cc(Cl)c2cccnc2c1O)c1cccn1C (stereo unspecified) | / | / | -4.9% | / | /
C[C@]12CC[C@H]3[C@@H](CCC4=CC(=O)CC[C@@]43C)[C@@H]1CC[C@@H]2C(=O)O | / | -5.8 | / | / | /
CCCCCCCCCCCC1=C(O)C(=O)C=C(O)C1=O | / | -11.7 | 28.2µM* | -7.3% | /
C=C(C)C(=O)Nc1cccc(C2=NOC3(C2)C[C@H](C(N)=O)N(C(=O)CC)C3)c1 (stereo partly specified) | 8.5% | -14.1 | -15.3% | 5.62µM* | ?
COc1ccc(OC)c(N2C(=O)[C@@H]3C(c4ccccc4Cl)=NO[C@@H]3C2=O)c1 | -0.6% | -14.6 | / | 12.6µM* | -12.1%
Cc1occc1C(=O)N/N=C/c1ccc2c(c1)OCO2 | -2.3% | -65.3* | 2.0% | ? | ?
O=C(O)Cn1c(=O)n(Cc2ccc(Br)cc2F)c(=O)c2ccc(Cl)cc21 | / | 0.4 | / | / | /
COc1ccc(NC(=O)C(OC(=O)CNC(=O)c2ccccc2)c2ccccc2)cc1Cl (stereo unspecified) | / | / | 1.6% | / | /
COc1cc(-c2ccc3ncnc(NCc4cccs4)c3c2)cc(OC)c1OC | / | / | 31.1% | / | /
O=C1CCc2cc(S(=O)(=O)Nc3cccc(-c4ccccc4)c3)ccc2N1 | / | / | -0.8% | / | /
CCN1CCCC1CNC(=O)C(O)(c1ccccc1)c1ccccc1 (stereo unspecified) | / | 4.3 | / | / | /
Nc1ccc(S(=O)(=O)N2CCN(S(=O)(=O)c3c(F)cccc3F)CC2)cc1 | / | / | -1.5% | / | /
COc1ccc([S+](=O)([O-])N2CCN([S+](=O)([O-])c3ccc4c(c3)OCCO4)CC2)c(OC)c1 | / | / | 23.2% | / | /
C[n+]1cccc2c(Br)ccc([O-])c21 | -2.3% | -61.1* | ? | 4.7% | -8.4%
Cc1ccc(C(=O)Oc2ccc(C(O)CNC(C)(C)C)cc2OC(=O)c2ccc(C)cc2)cc1 (stereo unspecified) | / | 1.9 | / | / | /
N/C(=N\OC(=O)c1ccc2ccccc2c1)c1ccncc1 | 0.1% | -6.8 | 24.8% | -7.8% | -0.1%
COc1ccc(C(=O)O/N=C(\N)c2ccccc2)cc1 | 1.9% | -66.6* | 0.8% | ? | ?
CCOC(=O)N1CCC(Nc2ccc(Cl)cc2N)CC1 | / | -1.4 | / | / | /
SMILES | USP2a block | PI4K2A block | Pin1 inh | Tb PGK inh | Tb PFK block
O=C(Nc1ccc(C(=O)N2CCCC2)cc1)c1ccccc1F | -0.2% | -70.3* | -3.1% | ? | ?
COC1=CC(=O)c2c(ccc3ncnc(N)c23)C1=O | / | -57.8* | / | ? | /
Cc1ccc(S(=O)(=O)Nc2c(O)ccc3ccccc23)cc1 | / | -3.7 | 31.5% | 7.8% | /
CC(C)(C)c1cc(=O)n(-c2ccccc2)[nH]1 | 0.4% | -53.9* | ? | -24.7% | -0.1%
Cc1ccc(NC(=O)Cn2c(C)cc(C)c(C#N)c2=O)c(Cl)c1 | -5.0% | 0.8 | 18.3% | -7.1% | -1.1%
CCc1ccc(CN2CCN(C(=O)c3ccco3)CC2)cc1 | 3.8% | 4.2 | -0.7% | 1.9% | -2.4%
O=C(Cn1sc2ccccc2c1=O)Nc1ccc(Cl)cc1 | / | -10.6 | / | 0.6% | /
Cn1cccc1CC(=O)NN=C/C=C\c1ccco1 | / | -52.2* | / | / | /
CCCCCc1c2c(cc(O)c1C(=O)O)OC(=O)c1cc(C(=O)CCCC)c(OC)cc1O2 | 0.1% | -2.3 | / | -22.2% | -0.5%
CCOc1ccc(N2C(=O)/C(=C/c3ccco3)C(=O)NC2=S)cc1 | -1.7% | -81.0* | ? | ? | -27.5%
Cc1cccc(-c2nnn3c2nc(NCc2ccc4c(c2)OCO4)c2ccccc23)c1 | / | -52.9* | -6.9% | i | /

Assay outcomes as filed in PubChem BioAssay.
